Data published in PubChem BioAssay (NCATS).
Results filed as inconclusive are left out. Unmarked numbers belong to inactive results. The source made the active and inactive calls. The call rests on the fitted dose curve.

Assay: Primary qHTS for Huh7 cytotoxicity: counterscreen for inhibitors of MERS-S pseudotyped particle cell entry (AID 1479147)
Conditions: cell viability read-out; series mostly up to 57.1 µM; activity change, negative = cytotoxicity: at the top concentration
On the % scale 0 is the no-effect control and ±100 the full control effect.

Compound	activity change, negative = cytotoxicity	outcome
CO[C@@]12[C@H](COC(N)=O)C3=C(C(=O)C(C)=C(N)C3=O)N1C[C@@H]1N[C@@H]12	-5.16%	–
CCCC(=O)Nc1ccc(OCC(O)CNC(C)C)c(C(C)=O)c1 (stereo not drawn)	–	inactive
C[C@]12CC[C@@H]3c4ccc(O)cc4C[C@@H](CCCCCCCCCS(=O)CCCC(F)(F)C(F)(F)F)[C@H]3[C@@H]1CC[C@@H]2O (stereo partly drawn)	-5.07%	–
Nc1ccc(O)c(C(=O)O)c1	0.591%	–
CN1CCN(C2=Nc3ccccc3Oc3ccc(Cl)cc32)CC1	-1.93%	–
COC(=O)C1=C(C)NC(C)=C(C(=O)OCCN(C)Cc2ccccc2)C1c1cccc([N+](=O)[O-])c1 (stereo not drawn)	-2.14%	–
NC(=O)N1c2ccccc2CC(=O)c2ccccc21	–	inactive
O=C1Nc2ccc(Cl)cc2[C@@](C#CC2CC2)(C(F)(F)F)O1	-16.7%	–
OCCN(CCO)c1nc(N2CCCCC2)c2nc(N(CCO)CCO)nc(N3CCCCC3)c2n1	–	inactive
Cc1cc2c(s1)Nc1ccccc1N=C2N1CCN(C)CC1	–	inactive
COc1nc(N)nc2c1ncn2[C@@H]1O[C@H](CO)[C@@H](O)[C@@H]1O	–	inactive
Cc1nc2n(c(=O)c1CCN1CCC(c3noc4cc(F)ccc34)CC1)CCCC2	-9.95%	–
CCCCc1oc2ccccc2c1C(=O)c1cc(I)c(OCCN(CC)CC)c(I)c1	–	inactive
Fc1ccc([C@@H]2CCNC[C@H]2COc2ccc3c(c2)OCO3)cc1	-12%	–
CC/C(=C(\c1ccccc1)c1ccc(OCCN(C)C)cc1)c1ccccc1	-13.5%	–
CC(=O)CCCCn1c(=O)c2c(ncn2C)n(C)c1=O	–	inactive
Oc1cc(Cl)ccc1Oc1ccc(Cl)cc1Cl	-9.55%	–
Cc1ccc(O)c([C@H](CCN(C(C)C)C(C)C)c2ccccc2)c1	-4.66%	–
C=C[C@H]1CN2CC[C@H]1C[C@@H]2[C@@H](O)c1ccnc2ccc(OC)cc12	–	inactive
CN1CCN(C(c2ccccc2)c2ccccc2)CC1	-2.7%	–

Compound	activity change, negative = cytotoxicity	outcome
Cc1onc(-c2ccccc2Cl)c1C(=O)N[C@@H]1C(=O)N2[C@@H]1SC(C)(C)[C@@H]2C(=O)O	–	inactive
C[C@H]1c2cccc(O)c2C(O)=C2C(=O)[C@]3(O)C(O)=C(C(N)=O)C(=O)[C@@H](N(C)C)[C@@H]3[C@@H](O)[C@@H]21	–	inactive
CN(C)CC/C=C1\c2ccccc2COc2ccccc21	-17.2%	–
C[C@@H](O[C@H]1OCCN(Cc2n[nH]c(=O)[nH]2)[C@H]1c1ccc(F)cc1)c1cc(C(F)(F)F)cc(C(F)(F)F)c1	–	inactive
CCCCc1ncc(/C=C(\Cc2cccs2)C(=O)O)n1Cc1ccc(C(=O)O)cc1	–	inactive
O=C1CCc2cc(OCCCCc3nnnn3C3CCCCC3)ccc2N1	-1.14%	–
OC(CCN1CCCC1)(c1ccccc1)C1CCCCC1 (stereo not drawn)	0.0792%	–
Cc1ccccc1C(=O)Nc1ccc(C(=O)N2CCCC(O)c3cc(Cl)ccc32)c(C)c1 (stereo not drawn)	–	inactive
C[C@H]1O[C@H](O[C@H]2[C@H](O)[C@@H](O)[C@@H](O[C@H]3[C@H](O)[C@@H](O)[C@H](O)O[C@@H]3CO)O[C@@H]2CO)[C@H](O)[C@@H](O)[C@@H]1N[C@H]1C=C(CO)[C@@H](O)[C@H](O)[C@H]1O	-12.4%	–
COc1ccc2nc(S(=O)Cc3ncc(C)c(OC)c3C)[nH]c2c1 (stereo not drawn)	-14.1%	–
CN(C)CCc1c[nH]c2ccc(C[C@H]3COC(=O)N3)cc12	–	inactive
Nc1ncn([C@@H]2O[C@H](CO)[C@@H](O)[C@H]2O)c(=O)n1	–	inactive
CC(=O)O[C@]1(C(C)=O)CC[C@H]2[C@@H]3C=C(Cl)C4=CC(=O)[C@@H]5C[C@@H]5[C@]4(C)[C@H]3CC[C@@]21C	-18.5%	–
COc1ccccc1OCC(O)CN1CCN(CC(=O)Nc2c(C)cccc2C)CC1 (stereo not drawn)	–	inactive
Cc1nccn1CC1CCc2c(c3ccccc3n2C)C1=O (stereo not drawn)	0.413%	–
CCN(CC)CCOC(=O)C1(C2CCCCC2)CCCCC1	–	inactive
COc1cc2nc(N(C)CCCNC(=O)C3CCCO3)nc(N)c2cc1OC (stereo not drawn)	-29.7%	–
CC[C@H](C)C(=O)O[C@H]1C[C@@H](C)C=C2C=C[C@H](C)[C@H](CC[C@@H]3C[C@@H](O)CC(=O)O3)[C@H]21	–	inactive
C#C[C@]1(O)CC[C@H]2[C@@H]3CCC4=Cc5oncc5C[C@]4(C)[C@H]3CC[C@@]21C	-17.1%	–
C#Cc1cccc(Nc2ncnc3cc(OCCOC)c(OCCOC)cc23)c1	-9.53%	–

Assay: Primary qHTS for inhibitors of MERS-S pseudo-typed particle cell entry (AID 1479149); further: nearly all actives have a fitted effect of over 60% in size; further: potency means the concentration at half of the fitted maximal effect
Conditions: MERS-S pseudotyped particle entry, luciferase; series mostly up to 57.1 µM; activity change, negative = inhibition: at the top concentration

Compound	outcome	activity change, negative = inhibition	Potency
CCCC(=O)Nc1ccc(OCC(O)CNC(C)C)c(C(C)=O)c1 (stereo not drawn)	inactive	–	–
C[C@]12CC[C@@H]3c4ccc(O)cc4C[C@@H](CCCCCCCCCS(=O)CCCC(F)(F)C(F)(F)F)[C@H]3[C@@H]1CC[C@@H]2O (stereo partly drawn)	–	-19.2%	–
Nc1ccc(O)c(C(=O)O)c1	–	-14.8%	–
NC(=O)N1c2ccccc2CC(=O)c2ccccc21	–	-13.5%	–
O=C1Nc2ccc(Cl)cc2[C@@](C#CC2CC2)(C(F)(F)F)O1	–	-15.9%	–
Cc1cc2c(s1)Nc1ccccc1N=C2N1CCN(C)CC1	–	-22.9%	–
COc1nc(N)nc2c1ncn2[C@@H]1O[C@H](CO)[C@@H](O)[C@@H]1O	inactive	–	–
CCCCc1oc2ccccc2c1C(=O)c1cc(I)c(OCCN(CC)CC)c(I)c1	–	–	10 µM (active)
CC/C(=C(\c1ccccc1)c1ccc(OCCN(C)C)cc1)c1ccccc1	–	–	7.08 µM (active)
CC(=O)CCCCn1c(=O)c2c(ncn2C)n(C)c1=O	inactive	–	–
Oc1cc(Cl)ccc1Oc1ccc(Cl)cc1Cl	inactive	–	–
Cc1onc(-c2ccccc2Cl)c1C(=O)N[C@@H]1C(=O)N2[C@@H]1SC(C)(C)[C@@H]2C(=O)O	inactive	–	–
CCCCc1ncc(/C=C(\Cc2cccs2)C(=O)O)n1Cc1ccc(C(=O)O)cc1	inactive	–	–
Cc1ccccc1C(=O)Nc1ccc(C(=O)N2CCCC(O)c3cc(Cl)ccc32)c(C)c1 (stereo not drawn)	inactive	–	–
C[C@H]1O[C@H](O[C@H]2[C@H](O)[C@@H](O)[C@@H](O[C@H]3[C@H](O)[C@@H](O)[C@H](O)O[C@@H]3CO)O[C@@H]2CO)[C@H](O)[C@@H](O)[C@@H]1N[C@H]1C=C(CO)[C@@H](O)[C@H](O)[C@H]1O	inactive	–	–
CN(C)CCc1c[nH]c2ccc(C[C@H]3COC(=O)N3)cc12	inactive	–	–
COc1ccccc1OCC(O)CN1CCN(CC(=O)Nc2c(C)cccc2C)CC1 (stereo not drawn)	inactive	–	–
Cc1nccn1CC1CCc2c(c3ccccc3n2C)C1=O (stereo not drawn)	–	-11.1%	–
